RecA intein inh = inhibitors of M. tuberculosis RecA intein splicing; P9WHJ3; cell-free RecA intein splicing, fluorescence; inhibition, % (no concentration beside the values); hit rate 0.75% among 290,000; AID 2221; in the data active = inhibition above about 30%; inconclusive = no clear call, values can overlap the other calls
GDH-TPI counter-1 = GDH-TPI coupled enzyme inhibition counter-screen; inhibition, % at 4.8 µM; AID 588335; hit rate 1.2% among 360,000; GDH-TPI coupled enzyme counterscreen, NADH absorbance; in the data active = inhibition above about 30%
Mtb bLac sens = beta-lactam sensitization of Mtb H37Rv; M. tuberculosis H37Rv growth with meropenem, percent inhibition; inhibition, % at 25 µM; hit rate 0.27% among 330,000; call rule not given here;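 also: growth measured after seven days incubation then overnight dye step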
FBA Mtb inh = inhibitors of M. tuberculosis fructose-bisphosphate aldolase | P9WQA3 | hit rate 2.3% among 360,000 | inhibition, % at 1 µM | purified M. tuberculosis FBA, fluorescence read-out | AID 588726
Mtb UGM inh = inhibitors of M. tuberculosis UDP-galactopyranose mutase. P9WIQ1. purified UGM, fluorescence polarization probe displacement. inhibition, % at 10 µM. hit rate 0.06% among 320,000. AID 504406; in the data active = inhibition above about 10%, passing the limit was not always enough; inconclusive = no clear call, values can overlap the other calls
Rv3671c inh = inhibits the M. tuberculosis serine protease Rv3671c | AID 2606 | hit rate 0.048% among 320,000 | inhibition, % at 5.96 µM | P9WHR9; in the data active = inhibition above about 38%;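 also: extracellular domain of Rv3671c used as enzyme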
Target sequence (P9WHR9 whole entry, looked up, the tested form may be a part): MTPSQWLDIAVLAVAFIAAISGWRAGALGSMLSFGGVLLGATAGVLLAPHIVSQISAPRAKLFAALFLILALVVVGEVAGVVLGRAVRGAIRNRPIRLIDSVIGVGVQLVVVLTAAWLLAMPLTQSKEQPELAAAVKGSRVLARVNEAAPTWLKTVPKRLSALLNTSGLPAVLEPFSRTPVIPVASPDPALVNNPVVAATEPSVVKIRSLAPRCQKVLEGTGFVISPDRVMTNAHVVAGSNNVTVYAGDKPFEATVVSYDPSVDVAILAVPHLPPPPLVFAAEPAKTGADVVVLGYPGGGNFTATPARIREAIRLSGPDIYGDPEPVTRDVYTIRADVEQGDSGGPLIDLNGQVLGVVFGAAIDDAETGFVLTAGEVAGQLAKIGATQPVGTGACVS
Mtb FBA inh conf = Mtb FBA inhibition, confirmed; shares compounds with FBA Mtb inh; purified M. tuberculosis FBA, fluorescence read-out; inhibition, % at 1 µM; hit rate 78% among 5,600
GDH-TPI counter-2 = inhibits GDH-TPI coupling enzymes, flagging Mtb FBA hits; shares compounds with FBA Mtb inh; hit rate 81% among 5,600; inhibition, % at 1 µM; GDH-TPI coupled enzyme counterscreen, fluorescence; in the data active = inhibition above about 10%
Large screens that a line does not name were inactive (follow-up assays come after a bar, where shown). Shown are actives, neighbours in structure and some others; about 4% of the full set was active somewhere. Rule as the data show it, unless noted: active = inhibition above about 27%; inactive = the rest.

O=C(NCCN1CCOCC1)C(=O)NCC1OCCN1S(=O)(=O)c1ccccc1 (configuration not stated)	none
COC(=O)c1ccc2c(c1)c(C#Cc1ccccc1)c(-c1ccccc1)n2C	FBA Mtb inh 39.6 (no result: RecA intein inh, Mtb bLac sens, Mtb UGM inh, Rv3671c inh) | Mtb FBA inh conf inactive | GDH-TPI counter-2 inactive
N#CC1=C(N)OC2=C(C(=O)CCC2)[C@]12C(=O)N(CC(N)=O)c1ccccc12	none
O=C(O)Cn1c(-c2ccccc2)cc2ccccc21	FBA Mtb inh 47.2 | Mtb FBA inh conf 103.8 | GDH-TPI counter-2 94.7
Cc1c(Cc2ccccc2)c(=O)oc2cc(OCC(=O)NC(Cc3ccc(Cl)cc3)C(=O)O)ccc12 (configuration not stated)	FBA Mtb inh 92.3 | Mtb FBA inh conf 170.0 | GDH-TPI counter-2 150.9
Cc1cccc(NC(=O)CSc2n[nH]c(-c3cccnc3)n2)c1	none
COc1cccc(CNC(=O)Cn2ccc3cc(S(=O)(=O)N4CCCCCC4)ccc32)c1	none
CC(C)CC1C(=O)N(Cc2cn(CCC3OCCO3)nn2)CCS(=O)(=O)N1Cc1ccc(-c2ccncc2)cc1 (configuration not stated)	none (no result: RecA intein inh, Mtb bLac sens, Mtb UGM inh, Rv3671c inh)
O=[N+]([O-])c1ccc(C(O)C[n+]2ccccc2)cc1 (configuration not stated)	none
Cc1ccc2oc(-c3cccc(N)c3)nc2c1	FBA Mtb inh 78.1 (no result: RecA intein inh) | Mtb FBA inh conf 62.9 | GDH-TPI counter-2 58.3
COc1ccc(C(=O)Nc2ccc3[nH]c(-c4cccc(OC)c4)cc(=O)c3c2)cc1	none
COc1ccccc1CNC(=O)Cn1c(=O)oc2cc(S(=O)(=O)N3CCCC3)ccc21	none
CCOC(=O)c1oc2cc(OCC(N)=O)ccc2c(=O)c1-c1ccc(OC)c(OC)c1	none
Nc1[nH]ncc1-c1ccc(F)cc1	FBA Mtb inh 108 | Mtb FBA inh conf inactive | GDH-TPI counter-2 inactive
COc1cc(OC)cc(C(=O)OCC(=O)NCCCc2ccccc2)c1	none
CN1CCN(c2nc3cc(N4CCOCC4)ccc3s2)CC1	none (no result: RecA intein inh, Mtb bLac sens, Mtb UGM inh, Rv3671c inh)
Cc1ccc(-c2cc(C(F)F)nc(S(C)(=O)=O)n2)cc1	RecA intein inh 46, FBA Mtb inh 34 | Mtb FBA inh conf 112 | GDH-TPI counter-2 86
CN1CN(C)c2cccc3cccc1c23	FBA Mtb inh 97.9 | Mtb FBA inh conf 47.7 | GDH-TPI counter-2 39.8
O=C(Cc1ccccc1[N+](=O)[O-])Nc1ccc2c(c1)OCO2	none
CC(C)(C)c1ccc(OCC(=O)N/N=C/c2ccc(N3CCOCC3)cc2)cc1	FBA Mtb inh 27.0 | Mtb FBA inh conf 62.4 | GDH-TPI counter-2 42.5
COc1ccc(CC2=NCCc3cc(OC)c(OC)cc32)cc1OC	FBA Mtb inh 93.6 (no result: RecA intein inh, Mtb bLac sens, Mtb UGM inh, Rv3671c inh) | Mtb FBA inh conf active | GDH-TPI counter-2 157.1
N#Cc1ccc(CSc2nnc(NC(=O)CCc3nc4ccccc4c(=O)[nH]3)s2)cc1	none
Cc1cc(NC(=O)/C(C#N)=C/c2ccco2)n(-c2ccccc2)n1	none
COc1ccc(Cn2cc(Cn3c4ccccc4c(=O)n3C(C)C)nn2)cc1	FBA Mtb inh 104.7 (no result: RecA intein inh, GDH-TPI counter-1, Mtb bLac sens, Mtb UGM inh, Rv3671c inh) | Mtb FBA inh conf 76.9 | GDH-TPI counter-2 55.1
Cc1c(C(=O)OCC(=O)NCCN2C(=O)CSC2=O)oc2c1ccc1ccccc12	FBA Mtb inh 63.4 | Mtb FBA inh conf 160.1 | GDH-TPI counter-2 134.0
Nc1c(S(=O)(=O)c2cccs2)c2nc3ccccc3nc2n1Cc1ccccc1	FBA Mtb inh 54.4 | Mtb FBA inh conf inactive | GDH-TPI counter-2 inactive
COCC1CCCCN1C(=O)c1cccc(OC2CCN(S(C)(=O)=O)CC2)c1 (configuration not stated)	none
CCOC(=O)C1=C(COC(=O)c2cc(S(=O)(=O)N3CCOCC3)ccc2F)NC(=O)NC1C (configuration not stated)	none (no result: RecA intein inh, Mtb bLac sens, Mtb UGM inh, Rv3671c inh)
CC(C)CNC(=O)c1c(N)n(Cc2ccc3c(c2)OCO3)c2nc3ccccc3nc12	RecA intein inh 55.0, FBA Mtb inh 27.4 | Mtb FBA inh conf 79.2 | GDH-TPI counter-2 66.3
O=C(CSc1n[nH]c(-c2ccc(S(=O)(=O)N3CCCCC3)cc2)n1)Nc1nccs1	FBA Mtb inh 61 | Mtb FBA inh conf 65 | GDH-TPI counter-2 47
CCOC(=O)C1=CCN(S(=O)(=O)c2ccc(C)cc2)C1c1ccc(C(C)C)cc1 (configuration not stated)	none (no result: RecA intein inh, GDH-TPI counter-1, Mtb bLac sens, Mtb UGM inh, Rv3671c inh)
Oc1ccccc1CNc1cnc2ccccc2c1	FBA Mtb inh 40 | Mtb FBA inh conf inactive | GDH-TPI counter-2 inactive
Cc1c(-c2cc(C(=O)O)c3ccccc3n2)cnn1C	FBA Mtb inh 97 | Mtb FBA inh conf 136 | GDH-TPI counter-2 113
Cc1cccc2cc(C#N)c(NCCNS(=O)(=O)c3ccc4c(c3)OCCO4)nc12	FBA Mtb inh 47 | Mtb FBA inh conf 125 | GDH-TPI counter-2 93
COc1ccc2c(c1)cc(C(=O)N[C@H](C(=O)N1CCC(C(=O)O)CC1)C(C)C)n2C	FBA Mtb inh 64.7 | Mtb FBA inh conf 119.9 | GDH-TPI counter-2 98.9
O=S(=O)(NCCNS(=O)(=O)c1c(F)cccc1F)c1ccc2c(c1)OCCO2	none (no result: RecA intein inh)
Cc1c(Cc2ccccc2)c(=O)oc2c(C)c(OCC(=O)N[C@@H](Cc3ccccc3)C(=O)O)ccc12	FBA Mtb inh 52.7 | Mtb FBA inh conf active | GDH-TPI counter-2 active
OC[C@@H]1CN(Cc2ccc3c(c2)OCO3)C[C@H](n2cnc3c(NC4CCC4)ncnc32)O1	none (no result: RecA intein inh, Mtb bLac sens, Mtb UGM inh, Rv3671c inh)
CCN(CC)CCCNC(=O)c1cn(CC(C)C)c(=O)c2c1c1ccccc1n2C	FBA Mtb inh 34.9 | Mtb FBA inh conf 104.8 | GDH-TPI counter-2 95.2
CCOC(=O)c1sc(NC(=O)CSc2nnc(Cc3ccccc3)o2)c(C#N)c1C	none
OCCNc1c2ccccc2nc2ccccc12	FBA Mtb inh 60 | Mtb FBA inh conf 62 | GDH-TPI counter-2 34
O=C(CCS(=O)(=O)c1ccc(Br)cc1)N1CCN(c2ccccc2)CC1	FBA Mtb inh 73 (no result: RecA intein inh) | Mtb FBA inh conf 69 | GDH-TPI counter-2 62
COC(=O)C1(Cc2ccc3c(c2)CCC3)Cc2ccc3c(c2C1=O)CCC3 (configuration not stated)	none (no result: RecA intein inh, Mtb bLac sens, Mtb UGM inh, Rv3671c inh)
Nc1c(C(=O)Nc2nc3ccccc3s2)sc2nc(-c3cccs3)ccc12	GDH-TPI counter-1 35, FBA Mtb inh 52 | Mtb FBA inh conf 123 | GDH-TPI counter-2 114
CN(C)S(=O)(=O)N(CC(=O)Nc1ccc(S(=O)(=O)N2CCCC2)cc1)c1ccccc1	none
CNc1cncc(-c2cccc(C(C)=O)c2)n1	none (no result: RecA intein inh, Mtb bLac sens, Mtb UGM inh, Rv3671c inh)
O=C(c1cc(-c2ccc(Cl)s2)nc2ccccc12)N1CCCC1	FBA Mtb inh 57.8 | Mtb FBA inh conf 154.6 | GDH-TPI counter-2 143.7
COCCn1cc(C(=O)NCCCN2CCC(C)CC2)c2c3ccccc3n(C)c2c1=O	FBA Mtb inh 28.4 (no result: RecA intein inh) | Mtb FBA inh conf active | GDH-TPI counter-2 active
CCCC(=O)N1CCC1(C)C(=O)NS(=O)(=O)c1cccc(Cl)c1 (configuration not stated)	none (no result: RecA intein inh, Mtb bLac sens, Mtb UGM inh, Rv3671c inh)
Cc1cc(=O)oc2c(C)c(OCC(=O)N3C[C@H]4C[C@@H](C3)c3cccc(=O)n3C4)ccc12	none
CCC(C)NCC(=O)Nc1ccc(-c2nc3cc(NC(=O)CNC(C)CC)ccc3o2)cc1 (configuration not stated)	FBA Mtb inh 99.4 (no result: RecA intein inh) | Mtb FBA inh conf 147.5 | GDH-TPI counter-2 109.9
CCOC(=O)C1CCN(C(=O)c2cc3cc4ccc(OC)cc4nc3o2)CC1	FBA Mtb inh 106 | Mtb FBA inh conf inactive | GDH-TPI counter-2 17
O=S(=O)(Nc1cccc(F)c1)c1ccc(S(=O)(=O)N2CCOCC2)cc1	none (no result: RecA intein inh, Mtb bLac sens, Mtb UGM inh, Rv3671c inh)
C/C=C(/C)C(=O)OC1c2c(ccc3ccc(=O)oc23)OC(C)(C)C1OC(C)=O (configuration not stated)	none
O=c1oc2cc(Oc3ccc(C(F)(F)F)cc3[N+](=O)[O-])ccc2c2c1CCC2	none

Screening results: PubChem, several laboratories
